{"source": "PubChem BioAssay (NCATS)", "key": {"[1]": {"biological_target": "Cytochrome P450 1A2 (Homo sapiens) (UniProt P05177)", "sequence (P05177 whole entry, looked up)": "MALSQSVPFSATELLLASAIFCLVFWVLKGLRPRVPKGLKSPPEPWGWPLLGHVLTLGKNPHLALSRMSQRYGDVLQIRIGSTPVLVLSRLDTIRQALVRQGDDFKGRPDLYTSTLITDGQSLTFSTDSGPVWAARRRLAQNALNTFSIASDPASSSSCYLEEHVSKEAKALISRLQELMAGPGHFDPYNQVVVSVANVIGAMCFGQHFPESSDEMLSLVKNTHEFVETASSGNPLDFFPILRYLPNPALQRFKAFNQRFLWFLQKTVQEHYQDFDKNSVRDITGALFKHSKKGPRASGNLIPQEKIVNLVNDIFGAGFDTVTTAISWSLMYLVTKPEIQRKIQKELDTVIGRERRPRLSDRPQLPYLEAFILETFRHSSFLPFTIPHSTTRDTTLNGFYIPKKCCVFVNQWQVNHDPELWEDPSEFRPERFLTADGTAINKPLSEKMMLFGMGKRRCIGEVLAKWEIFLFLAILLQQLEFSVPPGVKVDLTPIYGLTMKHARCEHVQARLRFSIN", "assay": "p450-cyp1a2 (AID 410; calls by dose curve; note: potency is the fitted concentration of half-maximal effect)", "outline": "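Read-out is luminescence from luciferin produced by CYP1A2 demethylation of Luciferin-ME (100uM, at Km). Detection reagent stopped the 60 min NADPH-dependent reaction; signals were normalized to 57 uM furafylline.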"}, "[2]": {"assay": "NFAT Signaling Pathway (AID 444; active = well fitted curve in either direction with a large enough effect, not every such curve was filed as active;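 note: carbachol stimulus at about its EC50 of 1 µM final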)", "conditions": "Jurkat NFAT-bla M1, carbachol, beta-lactamase ratio, 5 h; at 38 µM (top of the series)", "outline": "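Jurkat cells carrying an NFAT-driven β-lactamase reporter and co-transfected muscarinic M1 receptor were treated with compound plus carbachol (1 uM final, an EC50 level) for 5 h at 37 °C. CCF4 loading followed for 1 h at RT; 460/530 nm ratio gave %activity.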"}, "[3]": {"biological_target": "Glucocorticoid receptor (Homo sapiens) (UniProt P04150)", "sequence (P04150 whole entry, looked up, the tested form may be a part)": "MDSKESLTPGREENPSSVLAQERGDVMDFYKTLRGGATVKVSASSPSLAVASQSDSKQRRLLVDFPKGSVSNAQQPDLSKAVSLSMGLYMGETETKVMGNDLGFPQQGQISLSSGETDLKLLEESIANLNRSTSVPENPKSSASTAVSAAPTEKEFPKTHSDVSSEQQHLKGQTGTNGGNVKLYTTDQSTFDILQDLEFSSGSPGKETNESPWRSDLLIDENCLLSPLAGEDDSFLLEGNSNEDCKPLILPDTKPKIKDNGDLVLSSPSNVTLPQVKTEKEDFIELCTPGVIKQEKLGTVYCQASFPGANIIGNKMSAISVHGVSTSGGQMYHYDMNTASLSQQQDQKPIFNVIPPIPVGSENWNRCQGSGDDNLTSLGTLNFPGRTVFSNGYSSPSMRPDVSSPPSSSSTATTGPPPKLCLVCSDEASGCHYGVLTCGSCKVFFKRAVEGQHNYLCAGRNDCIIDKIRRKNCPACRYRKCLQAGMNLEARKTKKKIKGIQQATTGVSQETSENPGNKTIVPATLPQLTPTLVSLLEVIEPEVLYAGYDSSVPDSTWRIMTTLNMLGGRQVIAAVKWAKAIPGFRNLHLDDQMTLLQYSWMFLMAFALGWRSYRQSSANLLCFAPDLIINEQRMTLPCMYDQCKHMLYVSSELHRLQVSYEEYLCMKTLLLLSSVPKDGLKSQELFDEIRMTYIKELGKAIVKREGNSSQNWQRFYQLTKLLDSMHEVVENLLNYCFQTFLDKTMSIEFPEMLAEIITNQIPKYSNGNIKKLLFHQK", "assay": "GR-EFC Redistribution (AID 451; calls by dose curve; note: potency is the fitted concentration of half-maximal effect)", "conditions": "CHO-K1 GR-EFC translocation, beta-gal luminescence, 2 h", "outline": "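CHO-K1 cells stably expressing nuclear-localized β-gal enzyme acceptor and GR fused C-terminally to the enzyme donor fragment; ligand-driven nuclear translocation restores β-gal by complementation. Compounds titrated up to 46 uM final, 2 h at 37 °C; luminescence read.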"}, "[4]": {"biological_target": "Mitogen-activated protein kinase 10 (Mus musculus) (UniProt Q61831)", "assay": "JNK3 AlphaScreen Assay (AID 530; active = well fitted curve in either direction with a large enough effect, not every such curve was filed as active)", "outline": "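Biotinylated GST-cJun(1-79) served as substrate for JNK3 in HepG2 lysates stimulated with IL-1beta and TNF-alpha. ATP was 10 uM final, pH 7.6. Ser73 phosphorylation was quantified by AlphaScreen (680 nm excitation).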"}, "[5]": {"biological_target": "3',5'-cyclic-AMP phosphodiesterase 4B (Homo sapiens) (UniProt Q07343)", "sequence (Q07343 whole entry, looked up)": "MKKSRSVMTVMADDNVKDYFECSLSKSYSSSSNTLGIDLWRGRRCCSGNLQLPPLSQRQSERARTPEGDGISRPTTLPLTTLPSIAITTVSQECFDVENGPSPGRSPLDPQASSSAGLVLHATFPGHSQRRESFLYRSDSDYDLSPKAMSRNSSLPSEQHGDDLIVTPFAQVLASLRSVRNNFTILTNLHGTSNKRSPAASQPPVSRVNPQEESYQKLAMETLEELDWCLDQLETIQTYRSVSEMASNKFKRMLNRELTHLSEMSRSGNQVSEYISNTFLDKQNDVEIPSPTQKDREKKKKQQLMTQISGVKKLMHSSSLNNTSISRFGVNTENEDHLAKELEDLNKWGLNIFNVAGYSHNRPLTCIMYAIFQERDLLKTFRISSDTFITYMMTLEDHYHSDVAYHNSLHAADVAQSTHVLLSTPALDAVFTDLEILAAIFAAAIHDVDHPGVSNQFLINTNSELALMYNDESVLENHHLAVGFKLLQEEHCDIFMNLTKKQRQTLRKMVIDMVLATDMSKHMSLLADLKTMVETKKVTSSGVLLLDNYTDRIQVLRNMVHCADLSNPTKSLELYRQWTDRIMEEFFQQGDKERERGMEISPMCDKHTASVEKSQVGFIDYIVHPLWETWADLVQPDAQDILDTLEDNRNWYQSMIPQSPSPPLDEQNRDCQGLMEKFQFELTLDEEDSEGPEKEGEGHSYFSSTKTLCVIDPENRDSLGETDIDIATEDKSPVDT", "assay": "qHTS Assay for Inhibitors of PDE-IV (AID 607; active = well fitted activation curve with a large enough effect in the main read-out, with a control signal flat, not every such curve was filed as active)", "outline": "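ACTOne HEK293 cells carry a modified cAMP-gated CNG channel and express endogenous PDE4; plated 1000 cells/well, compounds up to 22.9 uM final. Membrane-potential dye fluorescence (ex 535/em 590) was read; parental cells received 10 uM forskolin + 100 uM RO 20-1724.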"}, "[6]": {"biological_target": "Guanine nucleotide-binding protein G(i) subunit alpha-1 (Homo sapiens) (UniProt P63096)", "assay": "qHTS Assay for Inhibitors of RGS12 GoLoco Motif Activity (Green Fluorophore) (AID 879);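 note: negative values mean loss of peptide binding seen as reduced polarization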", "outline": "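A drop in FITC polarization marked displacement of the FITC-tagged RGS12 GoLoco peptide (10 nM) from Gαi1 (50 nM). Compounds were incubated 10 min at room temperature in Tris pH 7.5 buffer containing 150 mM NaCl, 0.1 mM GDP and 0.05% NP40; unlabeled peptide titration served as control.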"}, "[7]": {"biological_target": "Cytochrome P450 2C9 (Homo sapiens) (UniProt P11712)", "sequence (P11712 whole entry, looked up)": "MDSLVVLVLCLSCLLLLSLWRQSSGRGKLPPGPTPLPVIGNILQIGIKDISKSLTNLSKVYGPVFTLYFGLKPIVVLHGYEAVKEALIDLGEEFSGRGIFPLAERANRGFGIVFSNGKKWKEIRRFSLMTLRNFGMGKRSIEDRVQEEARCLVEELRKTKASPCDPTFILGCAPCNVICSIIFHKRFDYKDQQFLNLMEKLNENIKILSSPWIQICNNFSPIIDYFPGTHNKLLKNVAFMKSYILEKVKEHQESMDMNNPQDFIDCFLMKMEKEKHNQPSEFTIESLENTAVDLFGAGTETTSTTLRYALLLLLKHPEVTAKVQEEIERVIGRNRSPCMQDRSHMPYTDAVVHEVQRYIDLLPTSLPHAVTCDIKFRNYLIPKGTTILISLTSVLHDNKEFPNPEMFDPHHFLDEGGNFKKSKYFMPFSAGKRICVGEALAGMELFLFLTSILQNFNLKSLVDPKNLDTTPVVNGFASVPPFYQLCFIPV", "assay": "qHTS Assay for Inhibitors and Substrates of Cytochrome P450 2C9 (AID 883); note: potency is the fitted concentration of half-maximal effect; nearly all actives have a fitted effect of over 60% in size", "outline": "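Human CYP2C9 (10nM) hydroxylated Luciferin-H (100uM, at its KM) to luciferin in 25mM KPO4. Compound was preincubated 10 min at 37C, then NADPH regeneration started a 60 min reaction at 37C. Luminescence was read after detection reagent, normalized to 57uM sulphaphenazole.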"}, "[8]": {"biological_target": "Cytochrome P450 3A4 (Homo sapiens) (UniProt P08684)", "sequence (P08684 whole entry, looked up)": "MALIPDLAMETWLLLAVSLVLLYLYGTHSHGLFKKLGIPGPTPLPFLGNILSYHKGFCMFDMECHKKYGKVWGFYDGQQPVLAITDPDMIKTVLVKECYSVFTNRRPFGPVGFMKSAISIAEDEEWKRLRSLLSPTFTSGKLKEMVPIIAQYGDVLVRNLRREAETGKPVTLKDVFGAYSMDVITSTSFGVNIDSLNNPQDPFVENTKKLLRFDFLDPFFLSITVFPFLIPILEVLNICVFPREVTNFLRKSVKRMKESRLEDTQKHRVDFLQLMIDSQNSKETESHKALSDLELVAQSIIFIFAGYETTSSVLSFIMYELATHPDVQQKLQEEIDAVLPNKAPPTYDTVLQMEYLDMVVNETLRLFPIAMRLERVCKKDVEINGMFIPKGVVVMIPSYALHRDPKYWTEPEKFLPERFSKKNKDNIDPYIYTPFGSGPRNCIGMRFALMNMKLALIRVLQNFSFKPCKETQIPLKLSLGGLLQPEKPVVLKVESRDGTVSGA", "assay": "qHTS Assay for Inhibitors and Substrates of Cytochrome P450 3A4 (AID 884); note: potency is the fitted concentration of half-maximal effect; nearly all actives have a fitted effect of over 50% in size", "outline": "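Luminescent readout of luciferin produced by CYP3A4 (20 nM) dealkylation of Luciferin-PPXE, 25 uM (its KM). NADPH-driven reaction ran 60 min at RT after 10 min compound preincubation; data scaled to 57 uM ketoconazole as 100% inhibition.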"}, "[9]": {"biological_target": "Cytochrome P450 3A4 (Homo sapiens) (UniProt P08684)", "assay": "qHTS Assay for Activators of Cytochrome P450 3A4 (AID 885); note: nearly all actives have a fitted effect of over 65% in size", "outline": "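CYP3A4 activity: Luciferin-PPXE O-dealkylation, 25uM substrate, 200mM KPO4, RT throughout. Read-out is luciferase luminescence; higher values reflect activation.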"}, "[10]": {"biological_target": "Muscarinic acetylcholine receptor M1 (Rattus norvegicus) (UniProt P08482)", "sequence (P08482 whole entry, looked up)": "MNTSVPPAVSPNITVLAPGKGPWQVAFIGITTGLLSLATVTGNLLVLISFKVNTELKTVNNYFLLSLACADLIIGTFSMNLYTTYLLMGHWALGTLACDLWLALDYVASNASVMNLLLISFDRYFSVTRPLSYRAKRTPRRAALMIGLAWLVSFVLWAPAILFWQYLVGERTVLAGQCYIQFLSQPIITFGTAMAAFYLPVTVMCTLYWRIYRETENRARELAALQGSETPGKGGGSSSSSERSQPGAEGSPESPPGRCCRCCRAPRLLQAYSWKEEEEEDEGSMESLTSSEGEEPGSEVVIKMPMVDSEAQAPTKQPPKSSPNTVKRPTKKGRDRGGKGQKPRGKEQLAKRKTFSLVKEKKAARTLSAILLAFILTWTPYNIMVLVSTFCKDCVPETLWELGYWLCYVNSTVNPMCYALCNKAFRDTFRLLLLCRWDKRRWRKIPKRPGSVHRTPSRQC", "assay": "qHTS Assay for Antagonists of Acetylcholine Muscarinic M1 Receptor: Kinetic Measurement of Intracellular Calcium Response (AID 943); note: nearly all actives have a fitted effect of over 75% in size", "outline": "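Quantitative HTS in CHO-M1 (rat receptor) cells: 10 min compound exposure ahead of 100 nM carbachol, Fluo-4 fluorescence followed 4 min, value expressed as peak-to-basal ratio.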"}, "[11]": {"biological_target": "Pyruvate kinase (Leishmania mexicana) (UniProt Q27686)", "assay": "qHTS Validation Assay for Inhibitors of Leishmania Mexicana Pyruvate Kinase (AID 945)", "outline": "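Substrate mix (0.5 mM PEP, 0.1 mM ADP, 7 mM MgCl2, 50 mM KCl, pH 7.2 imidazole) received compound by pin tool, then 0.2 nM LmPYK E451W. After 1 h at room temperature, PKLight was added and luminescence measured.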"}, "[12]": {"biological_target": "Pyruvate kinase PKM (Homo sapiens) (UniProt P14618)", "sequence (P14618 whole entry, looked up)": "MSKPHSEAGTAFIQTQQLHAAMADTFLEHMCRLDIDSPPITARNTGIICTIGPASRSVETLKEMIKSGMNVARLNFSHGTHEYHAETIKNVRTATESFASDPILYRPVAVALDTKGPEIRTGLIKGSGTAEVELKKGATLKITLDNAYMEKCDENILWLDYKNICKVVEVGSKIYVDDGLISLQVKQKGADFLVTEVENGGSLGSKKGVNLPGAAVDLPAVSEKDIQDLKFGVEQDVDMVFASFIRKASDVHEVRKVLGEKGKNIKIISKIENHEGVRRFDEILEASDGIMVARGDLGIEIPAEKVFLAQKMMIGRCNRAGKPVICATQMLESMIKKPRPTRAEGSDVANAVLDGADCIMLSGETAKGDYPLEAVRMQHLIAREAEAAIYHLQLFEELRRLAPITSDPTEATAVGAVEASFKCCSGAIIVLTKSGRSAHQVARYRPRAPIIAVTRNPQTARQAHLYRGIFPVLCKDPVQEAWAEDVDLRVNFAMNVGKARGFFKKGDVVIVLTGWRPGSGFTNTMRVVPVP", "assay": "qHTS Assay for Activators of Human Muscle Pyruvate Kinase (AID 954; active = well fitted curve in the direction sought with a large enough effect, not every such curve was filed as active)", "outline": "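A coupled luminescent readout tracked ATP made from ADP by purified PKM2. Final conditions included 0.1 nM enzyme, PEP and ADP at 0.5 and 0.1 mM, pH 7.2 imidazole buffer with BSA, and a one-hour room-temperature reaction.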"}, "[13]": {"biological_target": "Alpha-galactosidase A (Homo sapiens) (UniProt P06280)", "sequence (P06280 whole entry, looked up)": "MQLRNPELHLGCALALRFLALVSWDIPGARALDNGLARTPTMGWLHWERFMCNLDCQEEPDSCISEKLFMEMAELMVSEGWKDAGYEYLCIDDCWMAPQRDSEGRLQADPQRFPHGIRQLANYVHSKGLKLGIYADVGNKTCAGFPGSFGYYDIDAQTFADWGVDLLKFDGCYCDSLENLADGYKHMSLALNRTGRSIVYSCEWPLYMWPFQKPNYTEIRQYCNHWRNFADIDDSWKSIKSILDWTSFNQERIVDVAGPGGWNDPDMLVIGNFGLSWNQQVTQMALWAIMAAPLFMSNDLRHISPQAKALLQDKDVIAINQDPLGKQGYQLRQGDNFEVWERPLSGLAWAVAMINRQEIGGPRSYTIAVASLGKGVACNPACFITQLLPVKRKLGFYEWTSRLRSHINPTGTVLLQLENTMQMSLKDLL", "assay": "Counterscreen for Glucocerebrosidase Inhibitors: qHTS Assay for Human alpha-Galactosidase at pH 4.5 (AID 992)", "outline": "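Citrate buffer pH 4.5, Tween-20 0.005%. Enzyme 2 nM, substrate 80 uM, 20 min RT. Stop pH 10. Fluorescence Ex 365/Em 440. AC50 by Hill fit.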"}, "[14]": {"biological_target": "alpha-glucosidase (Oryza sativa, rice) (UniProt Q653V4)", "assay": "Counterscreen for Glucocerebrosidase Inhibitors: qHTS Assay for Rice alpha-Glucosidase at pH 5.0 (AID 997)", "outline": "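Endpoint fluorogenic assay at pH 5.0: compounds (0.7 nM to 77 uM) titrated against 4 nM rice enzyme and 400 uM 4-MU-alpha-glucoside for 20 min at room temperature; NaOH/glycine stop, read ex 365/em 440 nm, Hill-fitted AC50.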"}, "[15]": {"assay": "Validation of Assay for Modulators of Lamin A Splicing (AID 1459; active = well fitted curve in the direction sought with a large enough effect in the signal ratio; the % refers to the signal ratio;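 note: cells exposed to compound for two days before reading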)", "outline": "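Dual-reporter HeLa S3 line (lamin A-EGFP minigene, DsRed2) treated with compounds 48 hrs, 0.5% DMSO final. Endpoint: EGFP/DsRed2 total intensity ratio from laser-scanning microplate cytometry.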"}, "[16]": {"biological_target": "DNA repair nuclease/redox regulator APEX1 (Homo sapiens) (UniProt P27695)", "sequence (P27695 whole entry, looked up)": "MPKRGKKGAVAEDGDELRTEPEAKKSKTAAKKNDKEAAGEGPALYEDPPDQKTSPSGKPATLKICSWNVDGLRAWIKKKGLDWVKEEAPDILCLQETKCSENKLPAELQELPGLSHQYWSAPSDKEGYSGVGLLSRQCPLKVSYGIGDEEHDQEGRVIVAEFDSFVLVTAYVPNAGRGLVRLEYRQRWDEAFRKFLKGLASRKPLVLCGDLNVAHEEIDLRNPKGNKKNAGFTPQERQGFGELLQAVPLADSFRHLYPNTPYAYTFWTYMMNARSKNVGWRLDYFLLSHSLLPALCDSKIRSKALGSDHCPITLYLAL", "assay": "qHTS Validation Assay for Inhibitors of the Human Apurinic/apyrimidinic Endonuclease 1 (APE1) (AID 1705;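 note: TAMRA fluorescence gain over two minutes as APE1 cuts a quenched THF abasic duplex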)", "outline": "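Substrate: 50 nM final fluorophore/quencher THF-abasic duplex. Enzyme preincubated with compounds 15 min, RT. Progress derived from fluorescence difference, third minus first kinetic read.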"}, "[17]": {"assay": "Counterscreen for APE1 Inhibitors: Fluorescent Dye Displacement Validation Assay (AID 1707)", "outline": "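Signal: ThO fluorescence (ex 480 nm/em 540 nm) on binding 50 nM dsDNA; displacement by test compound reduces it. Conditions: 250 nM dye, 50 mM Tris-HCl pH7.5, 2 mM MgCl2, 50mM NaCl, 0.01% Tween-20.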"}, "[18]": {"biological_target": "Endonuclease 4 (Escherichia coli (strain K12)) (UniProt P0A6C1)", "assay": "Counterscreen for APE1 Inhibitors: qHTS Validation Assay for Inhibitors of Endonuclease IV (AID 1708)", "outline": "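Measured as reaction progress, the fluorescence gain between first and third kinetic reads after adding 50 nM TAMRA/BHQ-2 THF duplex to 2 nM enzyme preincubated 15 min with compound; 2 mM MgCl2, pH 7.5.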"}, "[19]": {"assay": "qHTS for differential inhibitors of proliferation of Plasmodium falciparum line 7G8 (AID 1815);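 note: potency is the fitted concentration of half-maximal effect; parasite growth measured after three days of incubation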"}, "[20]": {"assay": "qHTS for differential inhibitors of proliferation of Plasmodium falciparum line GB4 (AID 1816);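 note: potency is the fitted concentration of half-maximal effect; parasite growth measured after 72 h incubation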", "conditions": "Potency: Plasmodium falciparum GB4 proliferation inhibition"}, "[21]": {"assay": "qHTS for differential inhibitors of proliferation of Plasmodium falciparum line 3D7 (AID 1876); note: potency is the fitted concentration of half-maximal effect"}, "[22]": {"assay": "qHTS for differential inhibitors of proliferation of Plasmodium falciparum line D10 (AID 1877);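 note: potency is the fitted concentration of half-maximal effect; parasites grown with compound for 72 h before DNA staining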"}}, "note": "Where “and” joins values, the source holds several entries; their conditions need not be identical. Equal values may be shown once. Values without a mark were called inactive. Records with an inconclusive call do not appear. A call without a number means that no potency is given here. Calls of active or inactive are those of the source. Unless noted, calls come from the whole dose curve; as a rule, active = well fitted curve in the direction sought with a large enough effect; inconclusive = small, poorly fitted or top-dose-only effect, or another doubt; inactive = no such curve, though single readings can be large; an effect the other way counts as inactive or inconclusive."}
{"compound": "COc1cc2c(cc1C(F)(F)F)N(C(=O)Nc1cc(F)cc(-c3cccnc3)c1)CC2", "values": [{"measurement": "Potency", "setting": "[1]", "value": "794 nM (active) and 316 nM (active)"}, {"measurement": "activity change, negative = inhibition", "setting": "[2]", "value": -8.89, "unit": "%"}, {"measurement": "Potency", "setting": "[3]", "value": "> 46000", "unit": "nM"}, {"measurement": "Potency", "setting": "[4]", "value": "inactive"}, {"measurement": "Potency", "setting": "[5]", "value": "inactive"}, {"measurement": "outcome", "setting": "[6]", "value": "inactive"}, {"measurement": "Potency", "setting": "[7]", "value": "10 µM (active) and 794 nM (active)"}, {"measurement": "Potency", "setting": "[8]", "value": "2510 nM (active)"}, {"measurement": "Potency", "setting": "[9]", "value": "inactive"}, {"measurement": "Potency", "setting": "[10]", "value": "inactive"}, {"measurement": "Potency", "setting": "[11]", "value": "inactive"}, {"measurement": "outcome", "setting": "[12]", "value": "inactive"}, {"measurement": "outcome", "setting": "[13]", "value": "inactive"}, {"measurement": "outcome", "setting": "[14]", "value": "inactive"}, {"measurement": "outcome", "setting": "[15]", "value": "inactive"}, {"measurement": "Potency", "setting": "[16]", "value": "inactive"}, {"measurement": "Potency", "setting": "[17]", "value": "inactive"}, {"measurement": "Potency", "setting": "[18]", "value": "inactive"}, {"measurement": "Potency", "setting": "[19]", "value": "2000 nM (active)"}, {"measurement": "Potency", "setting": "[20]", "value": "2240 nM (active)"}, {"measurement": "Potency", "setting": "[21]", "value": "1580 nM (active)"}, {"measurement": "Potency", "setting": "[22]", "value": "2240 nM (active)"}]}
